The test system of test [1] is Human papillomavirus type 1a protein E7 (residues 44-93). Put plainly: small molecules binding HPV E7 44-93 – biochemical, small-molecule microarray, residues 44-93, 635 nm fluorescence, primary screen (AID 1108).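 Note: E7 fragment applied at 1 µg/mL in TBST for 1 h at 4 C; score combines spot fluorescence with its signal to noise ratio.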 The note with it: fluorescence 635 nm, higher = more signal.
Test [2] in a line: hepatitis C replication reporter changes, two-sided – Huh7 cells, luciferase reporter, HCV replication inhibitor project, primary screen (AID 1109).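 Note: huh7 hepatoma cells harbouring a luciferase neomycin HCV replicon reporter; luciferase luminescence as measure of HCV replicon replication; test concentration not given here.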 The settings on record: Huh7 HCV replicon luciferase reporter, 48 h; higher = more signal. On the technique in general: Reporter assays use an easily measured gene product as a stand-in for the process of interest.
Test [3] addresses Left-right determination factor 2 (Homo sapiens) (UniProt O00292). The test is described as follows: small molecules binding LEFTY2 protein – biochemical, small-molecule microarray, 635 nm fluorescence scan, primary screen (AID 1110). The note with it: higher = more signal.
For test [4], the target named is Calmodulin-1 (Homo sapiens) (UniProt P0DP23). Put plainly: small molecules binding calmodulin-1 with EGTA – biochemical, small-molecule microarray, Cy5-labelled CALM1, profiling panel (AID 1111).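 Note: labelled calmodulin applied in Tris saline Tween buffer holding calcium plus EGTA and DTT.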 The settings on record: Cy5-CALM1 binding fluorescence, higher = more signal.
Test [5] has the same target. Put plainly: small molecules binding Ca-loaded calmodulin-1 – biochemical, small-molecule microarray, Cy5-labelled CALM1, plus calcium, artefact control for SMM control-protein annotation, profiling panel (AID 1112).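 Note: score merges spot fluorescence with signal to noise from triplicate slides.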 The note with it: Cy5-CALM1 binding fluorescence, higher = more signal.
Test [6] in a line: probe aWnt5a binding to arrayed compounds – biochemical, biotinylated probe, 635/667 nm fluorescence, primary screen (AID 1113).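 Note: score merges 667 nm fluorescence intensity with signal-to-noise per printed feature.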 The settings on record: small-molecule microarray, higher = more signal.
Test [7] in a line: probe aShh binding to arrayed compounds – biochemical, biotinylated probe, 635/667 nm fluorescence, primary screen (AID 1114).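 Note: probe is biotin-labelled aShh protein from a stem cell growth factor screen; measures binding of labelled protein to compounds printed on the slide; score merges feature fluorescence at 667 nm with signal-to-noise.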 The note with it: small-molecule microarray, higher = more signal.
A short description of test [8]: probe aNog binding to arrayed compounds – biochemical, biotinylated probe, 635/667 nm fluorescence, primary screen (AID 1115).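 Note: probe is biotinylated aNog protein used at 0.15 µg/mL for 1 h at 4 C; z-score combines 667 nm fluorescence of each spot with its signal to noise.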 The settings on record: small-molecule microarray, higher = more signal.
Test [9] has as its target Torsin-1A-interacting protein 1 (Homo sapiens) (UniProt Q5JTV8). Put plainly: compound microarray binding of lysate hLAP1 – cell lysate, small-molecule microarray, COS7 lysate, 635/667 nm fluorescence, primary screen (AID 1116). The note with it: 635 nm fluorescence, higher = more signal.
Test [10] concerns the target Alpha-bungarotoxin (Bungarus multicinctus) (UniProt P60615). The test is described as follows: compounds binding labelled alpha-BTX control protein – biochemical, small-molecule microarray, Alexa647 label, 635/667 nm fluorescence, artefact control for SMM control protein annotation, profiling panel (AID 1117). The note with it: alpha-BTX-A647 binding fluorescence, higher = more signal.

The target in another test is Albumin (Bos taurus) (UniProt P02769). Put plainly: compounds binding labelled BSA control protein – biochemical, small-molecule microarray, Alexa647 label, 635/667 nm fluorescence, artefact control for SMM control protein annotation, profiling panel (AID 1118).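 Note: score merges 667 nm emission intensity and signal-to-noise per printed compound spot.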 The note with it: BSA-A647 binding, fluorescence 635 nm, higher = more signal.
Sequence of Albumin (Bos taurus) (P02769 whole entry, looked up): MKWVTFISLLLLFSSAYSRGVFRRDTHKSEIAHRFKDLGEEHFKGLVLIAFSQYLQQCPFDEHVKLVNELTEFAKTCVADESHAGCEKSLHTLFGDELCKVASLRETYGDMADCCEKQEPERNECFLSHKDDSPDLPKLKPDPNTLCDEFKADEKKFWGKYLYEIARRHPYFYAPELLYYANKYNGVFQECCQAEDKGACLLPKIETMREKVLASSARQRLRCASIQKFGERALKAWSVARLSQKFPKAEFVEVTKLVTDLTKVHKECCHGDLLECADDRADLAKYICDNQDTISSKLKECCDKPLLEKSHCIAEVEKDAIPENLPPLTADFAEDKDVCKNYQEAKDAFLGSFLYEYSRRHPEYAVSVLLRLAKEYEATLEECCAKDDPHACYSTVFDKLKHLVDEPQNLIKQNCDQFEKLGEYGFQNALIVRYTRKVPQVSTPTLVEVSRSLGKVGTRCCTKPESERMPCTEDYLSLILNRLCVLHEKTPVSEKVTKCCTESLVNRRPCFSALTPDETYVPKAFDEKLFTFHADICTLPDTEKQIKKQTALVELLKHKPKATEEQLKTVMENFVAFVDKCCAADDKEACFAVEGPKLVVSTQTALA
The nature of test [11]: probe aXIP binding to arrayed compounds – biochemical, NeuroSMM set, 635/667 nm fluorescence, primary screen (AID 1119).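 Note: probe is the protein aXip251-270 applied at 1 µg/mL to compound-printed slides; binding of probe to printed compounds measured as 667 nm fluorescence plus signal to noise.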 The settings on record: small-molecule microarray, higher = more signal, called active from +8 up or from −8 down.
Test [12] can be described thus: probe aNOTCH3 binding on compound microarray – biochemical, small-molecule microarray, 635/667 nm fluorescence, primary screen (AID 1120).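 Note: probe is a biotin-tagged antibody raised against NOTCH3 rather than NOTCH3 protein; score merges spot fluorescence near 667 nm with spot signal to noise.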 The settings on record: higher = more signal.
Test [13] is described as follows: probe aNOTCH2 binding on compound microarray – biochemical, small-molecule microarray, 635/667 nm fluorescence, primary screen (AID 1121).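 Note: score merges feature fluorescence read at 667 nm with its signal to noise.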 The note with it: higher = more signal.
Test [14] has as its target Carbonic anhydrase 2 (Homo sapiens) (UniProt P00918). The test is described as follows: compounds binding carbonic anhydrase 2 – biochemical, small-molecule microarray, Alexa647-labelled CAII, profiling panel (AID 1122). The settings on record: CAII-A647 binding fluorescence, higher = more signal.
Test [15] in a line: COS7 lysate on small-molecule microarray, probe aHis, 635 nm (AID 1123).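 Note: z-score combines 667nm fluorescence intensity with signal-to-noise per printed compound spot.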 The settings on record: COS7 cell lysate, fluorescence, higher = more signal.
Test [16] in a line: probe aLAP1 signal on lysate-treated microarray – cell lysate, small-molecule microarray, COS7 lysate, primary screen (AID 1124).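 Note: lysate comes from COS7 cells expressing LAP1 and is applied at 0.3 µg/mL; score merges spot fluorescence near 667 nm with signal-to-noise over triplicate slides.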 The note with it: probe aLAP1, fluorescence, higher = more signal.
The test system of another test is Sam68 (KHDRBS1). The test is described as follows: compounds binding KHDRBS1 protein – biochemical, small-molecule microarray, 635 nm fluorescence, primary screen (AID 1125).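 Note: score merges 667 nm channel intensity with signal to noise over triplicate slides.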 The note with it: higher = more signal.
Test [17] has as its system Chordin-like protein 2 (CHRDL2). Put plainly: compounds binding chordin-like 2 – biochemical, small-molecule microarray, 635 nm fluorescence, primary screen (AID 1126).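 Note: printed compound slides probed with Chrdl2 protein at 4 µg/mL for 1 h at 4 C; score merges 667 nm emission intensity with signal to noise over three replicate slides.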 The note with it: fluorescence 635 nm, higher = more signal.
Test [18] deals with Concanavalin-A (Canavalia ensiformis) (UniProt P02866). Put plainly: compounds binding concanavalin A lectin – biochemical, small-molecule microarray, Alexa647 label, 635 nm, artefact control for SMM control protein annotation, primary screen (AID 1127).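 Note: z combines 667 nm emission intensity with signal-to-noise across three replicate slides.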 The note with it: ConA-A647 binding fluorescence, higher = more signal.
Sequence of Concanavalin-A (Canavalia ensiformis) (P02866 whole entry, looked up): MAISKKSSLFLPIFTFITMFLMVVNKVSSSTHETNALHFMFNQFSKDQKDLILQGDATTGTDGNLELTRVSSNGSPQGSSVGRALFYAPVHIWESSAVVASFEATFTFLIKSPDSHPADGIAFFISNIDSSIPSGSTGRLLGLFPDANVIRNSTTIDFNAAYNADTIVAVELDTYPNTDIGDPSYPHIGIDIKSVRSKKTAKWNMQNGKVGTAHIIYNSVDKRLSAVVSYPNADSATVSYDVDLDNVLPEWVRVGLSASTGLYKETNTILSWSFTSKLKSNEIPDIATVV

SMILES strings stand for the structures. The source made the active and inactive calls.

Sequence of Alpha-bungarotoxin (Bungarus multicinctus) (P60615 whole entry, looked up): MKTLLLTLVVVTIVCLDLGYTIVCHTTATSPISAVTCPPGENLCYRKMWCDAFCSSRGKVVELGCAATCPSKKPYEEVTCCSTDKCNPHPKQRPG
Sequence of Torsin-1A-interacting protein 1 (Homo sapiens) (Q5JTV8 whole entry, looked up): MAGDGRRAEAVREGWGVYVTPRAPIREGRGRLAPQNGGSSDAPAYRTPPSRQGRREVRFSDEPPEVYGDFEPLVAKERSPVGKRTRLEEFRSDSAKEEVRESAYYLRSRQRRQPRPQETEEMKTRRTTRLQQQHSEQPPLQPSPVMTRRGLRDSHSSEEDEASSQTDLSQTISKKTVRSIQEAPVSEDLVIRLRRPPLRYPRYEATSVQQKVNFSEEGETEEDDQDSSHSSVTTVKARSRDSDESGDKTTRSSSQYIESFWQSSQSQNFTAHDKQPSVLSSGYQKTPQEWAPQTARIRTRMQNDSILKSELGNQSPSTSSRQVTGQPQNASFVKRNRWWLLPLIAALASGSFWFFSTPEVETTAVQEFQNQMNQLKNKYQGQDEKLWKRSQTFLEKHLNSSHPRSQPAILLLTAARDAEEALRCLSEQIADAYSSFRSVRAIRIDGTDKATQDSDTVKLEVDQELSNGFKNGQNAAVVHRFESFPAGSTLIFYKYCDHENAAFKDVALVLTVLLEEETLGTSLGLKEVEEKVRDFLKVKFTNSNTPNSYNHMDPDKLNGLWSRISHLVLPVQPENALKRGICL
Sequence of Left-right determination factor 2 (Homo sapiens) (O00292 whole entry, looked up): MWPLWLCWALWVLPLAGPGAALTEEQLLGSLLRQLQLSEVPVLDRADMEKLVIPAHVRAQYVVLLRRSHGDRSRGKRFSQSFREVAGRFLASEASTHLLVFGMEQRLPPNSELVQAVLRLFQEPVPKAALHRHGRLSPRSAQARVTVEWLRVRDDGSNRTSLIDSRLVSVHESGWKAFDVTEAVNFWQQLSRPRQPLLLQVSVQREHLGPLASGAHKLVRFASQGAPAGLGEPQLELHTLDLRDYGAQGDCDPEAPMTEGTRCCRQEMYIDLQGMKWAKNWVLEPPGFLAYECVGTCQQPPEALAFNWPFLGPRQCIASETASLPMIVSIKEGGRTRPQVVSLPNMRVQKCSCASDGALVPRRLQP

For the compound `C=CCN1C(=O)[C@]2(O[C@H](CCO)[C@@H]([Si](C)(C)c3ccc(OC)cc3)[C@@H]2C)c2cc(N(C=O)c3ccccc3)ccc21`, the composite z-score in test [1] was -0.823; in test [3], -0.155; in test [4], 0.393; in [5] it was 0.217; in [6] it was -0.096; in [7], 0.0684. Further, the composite z-score in test [8] was 0.337; in [9] it was 0.753; in test [10], 0.607; in the test with Albumin (Bos taurus), 0.0925; in [12], -0.0967; in [13], -0.0315. The composite z-score in [14] is 0.561; in test [15] it was 0.225; in test [16] it was 0.398; with Sam68 (KHDRBS1), 0.518; in test [17] it was -0.0095; in test [18], 0.497. For the same compound, the z-score in test [2] is -5.14. Also, the composite Z-score in test [11] is 0.111 (inactive).
With `CC(C)(C)OC(=O)CC[C@]1(C(=O)NCCN2CCOCC2)COC(c2ccc(OCCCO)cc2)=N1`, the composite z-score in [1] is 1.42; in [3] it was 0.051; in test [4], 0.762; in [5], -0.23; in [6], 0.0559; in test [7], -0.0066. The composite z-score is 0.951 in test [8]; 1.27 in test [9]; 0.791 in test [10]; 0.735 with Albumin (Bos taurus); 0.199 in test [12]; -0.0995 in [13]. The composite z-score in [14] is 0.719; in test [15] it was 2.48; in test [16] it was 0.737; with Sam68 (KHDRBS1) it was 1.28; in test [17], -0.634; in test [18] it was 0.919. The z-score in test [2] is -0.464. Besides, in [11], the composite Z-score is 0.347 (inactive).
With `CC(=O)NCCCC[C@@H]1NC(=O)[C@H]2C[C@@H](C(=O)O)[C@@H](c3ccc(O)cc3)N2C1=O`, the composite z-score in test [1] was 1.12; in test [3], 1.08; in test [4], 0.192; in test [5], -0.548; in test [6], 0.0825; in test [7] it was 0.108. The composite z-score in test [8] is 0.005; in test [9], 0.0682; in test [10], 0.626; with Albumin (Bos taurus), -0.0314; in test [12] it was 0.22; in [13] it was -0.0798. Also, the composite z-score is 0.411 in [14]; 1.14 in test [15]; 0.177 in test [16]; 1.29 with Sam68 (KHDRBS1); 1.36 in [17]; 1.1 in test [18]. This compound also showed a z-score in [2] of -3.1. Moreover, the composite Z-score in test [11] was 0.297 (inactive).
On to `Cc1ccc(S[C@]2(C(=O)NCC(C)C)CC(=O)N(Cc3cc(C(F)(F)F)cc(C(F)(F)F)c3)[C@@H]2c2ccc(CO)cc2)cc1`, for which the composite z-score in [1] is -0.716; in [3], -0.419; in [4] it was -0.909; in test [5], -0.468; in [6] it was 0.168; in [7], -0.153. The composite z-score was -0.468 in test [8]; 0.489 in test [9]; -0.0201 in test [10]; 0.539 with Albumin (Bos taurus); -0.123 in [12]; 0.0362 in [13]. Further, the composite z-score is 0.78 in test [14]; 0.586 in [15]; 1.56 in test [16]; -0.309 in the test with Sam68 (KHDRBS1); -0.256 in test [17]; -0.512 in test [18]. For the same compound, in test [2], the z-score was -0.297. Also, the composite Z-score in test [11] was -0.0662 (inactive).
As to `C=C[C@H](C)[C@@H](OC(=O)Nc1ccc(SC)cc1)c1ccc(O)c2ccccc12`, the composite z-score in [1] is 1.41; in [3], 1.23; in [4], 0.988; in [5], -0.0069; in test [6], -0.101; in [7] it was -0.0553. The composite z-score in [8] is -0.343; in test [9], 0.575; in [10], 0.893; with Albumin (Bos taurus) it was 0.0219; in test [12], 0.0636; in test [13], -0.0928. The composite z-score was determined as 0.609 in test [14]; 1.84 in test [15]; 0.188 in [16]; 1.32 in the test with Sam68 (KHDRBS1); 1.13 in test [17]; 1.02 in test [18]. The same compound displayed a z-score in [2] of -0.751. Moreover, the composite Z-score in test [11] was -0.552 (inactive).
Take `Cc1ccc(C2C3C(=O)CC4C(=O)N(c5ccccc5)C(=O)C4C3CN2S(=O)(=O)c2ccc(C)cc2)cc1` (stereo not given): the composite z-score in test [1] worked out at 0.808; in test [3] it was 0.0699; in test [4], 1.33; in test [5] it was 0.531; in [6], 0.374; in test [7] it was 0.343. Besides, the composite z-score was -0.308 in [8]; 1.66 in test [9]; 0.644 in test [10]; 0.684 in the test with Albumin (Bos taurus); 0.469 in test [12]; 0.603 in [13]. Further, the composite z-score is 0.539 in test [14]; 2.17 in test [15]; 0.362 in [16]; 1.17 in the test on Sam68 (KHDRBS1); -0.479 in test [17]; 0.671 in test [18]. In addition, the z-score in test [2] was -0.418. Moreover, the composite Z-score in [11] is -0.0384 (inactive).

The values are drawn from PubChem BioAssay.
